Hits are enriched below; roughly 1.6% of the tested compounds scored in any of these assays.
PABP polyA inh: PABP-poly(A) binding inhibition. P11940. calls only at 35 µM. PABP-poly(A) RNA binding, fluorescence polarization. 290,000 tested, 1% active;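 further: calls also rest on retests at 20 µM and on dose response follow-up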
PERK inh: human PERK inhibition, primary cell-based screen; Q9NZJ5; CHO PERK-DD fusion, SEAP luminescence translation reporter; inhibition, % at 5.6 µM; 220,000 tested, 0.17% active;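 active means inhibition above the mean inhibition of all tested compounds plus 3 SD, set separately per screening campaign, cut at about 2.9% in these data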;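 further: PERK kinase domain activated by AP20187 dimerizer at 100 nM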
eIF4E-4G inh: eIF4E/eIF4G interaction inhibition in translation initiation; TR-FRET eIF4E-eIF4GI(517-606) binding, 2 h; AID 782; 220,000 tested, 0.37% active; inhibition, % at 21.7 µM;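 active means inhibition above about 30%, limit read from the data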
PABP1 MLLE inh: blocks PAM2 peptide binding to the PABP1 MLLE domain. inhibition, % at 20 µM. GST-MLLE / FITC-PAM2 fluorescence polarization. 360,000 tested, 0.36% active. AID 588489. P11940; in the data active means inhibition above about 35%, passing the limit was not always enough
eIF4H FP inh: inhibitors of RNA binding by human eIF4H. 290,000 tested, 0.94% active. AID 2012. inhibition, % at 35 µM. eIF4H fluorescence polarization binding assay;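 further: calls also rest on retests at 20 µM and on dose response follow-up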
Of the large screens only hits and unclear results are named; the others gave an inactive call; ! = not confirmed by another sample; [ ] = another dose, or the depositor's remark. Unless noted, how the calls were made is not given here.

O=C1C(c2ccccc2)=NCCN1C(c1ccc(F)cc1)c1nc2ccccc2[nH]1 (centres undefined)	none (no result: PABP polyA inh, PERK inh, eIF4E-4G inh, eIF4H FP inh)
O=CN/C=C/c1cc(O)ccc1O	PABP polyA inh active, eIF4H FP inh 94
Cc1ccc2[nH]c3c(=O)n(CC(=O)NCc4ccco4)ncc3c2c1	eIF4H FP inh 59 (no result: PERK inh, eIF4E-4G inh)
C=CCOC(=O)C(C#N)c1nc2ccccc2nc1N1CCN(Cc2ccccc2)CC1 (centres undefined)	PABP polyA inh active, eIF4H FP inh 57
CCCC1Nc2ccc(C(=O)O)cc2C2C=CCC12 (centres undefined)	none
O=C(COc1ncnc2ccccc12)N1CCN(C(=O)c2ccco2)CC1	none
O=c1[nH]c2cc(Cl)ccc2n1-c1ccccc1	none
O=C(CSc1ccccn1)Nc1ccccc1F	none
CCOC(=O)C1=C(O)/C(=C/N(C)C)N=C1C	PABP polyA inh active, eIF4H FP inh 89
NC(=O)CN(c1ccccc1)C1SC(=O)N(Cc2ccccc2)C1=O (centres undefined)	PABP1 MLLE inh 45
CN(NC(=O)c1ccco1)c1nc2ccccc2nc1C(F)(F)F	PABP polyA inh active, eIF4H FP inh active
Cc1ccnc(NC(=O)CCc2c[nH]c3ccccc23)c1	none (no result: PERK inh, eIF4E-4G inh)
Cc1cc(=O)[nH]c(N/N=C/c2cccs2)n1	none
COc1cc([C@@H]2[C@H]3CNCC=C3C(C#N)=C(N)C2(C#N)C#N)ccc1OC(C)C	PABP polyA inh active, eIF4H FP inh 73
CCCCN(C(=S)NC(=O)c1ccccc1)c1c(N)n(Cc2ccccc2)c(=O)[nH]c1=O	PABP1 MLLE inh 37
O=C(CSc1ccccn1)Nc1cccc2ccccc12	PABP polyA inh active, eIF4H FP inh 1.8
Cc1c(O)nc2ccccn2c1=O	none
COc1cc(/C=C2\SC(=S)N(CCC(=O)N3CCCCC3)C2=O)cc(OC)c1OC	none (no result: PERK inh, eIF4E-4G inh)
COc1ccc(Br)cc1/C=c1\sc2nc(-c3ccco3)nn2c1=O	PABP polyA inh active, eIF4H FP inh 93.8 (no result: PERK inh, eIF4E-4G inh)
Cc1ccc(CN2CCSc3sccc3C2=O)cc1	none
Cc1ccc(S(=O)(=O)NC(=O)C2(C)CCN2C(=O)Cc2ccc(Cl)cc2Cl)nc1 (centres undefined)	none (no result: PABP polyA inh, PERK inh, eIF4E-4G inh, eIF4H FP inh)
O=Cc1coc2ccc3ccccc3c2c1=O	PABP1 MLLE inh 40 (no result: PERK inh, eIF4E-4G inh)
COc1ccc(NS(=O)(=O)c2cccc(C(=O)NNC(=O)c3ccccc3O)c2)cc1	none (no result: PABP polyA inh, PERK inh, eIF4E-4G inh, eIF4H FP inh)
O=C(NC(=S)NCCC1=CCCCC1)c1ccccc1Br	PABP1 MLLE inh 44.9
CC1(OC(=O)C2CCCC2)C(=O)C=C2C=C(c3ccsc3)N(CCc3ccccn3)C=C2C1=O (centres undefined)	PABP polyA inh active (no result: PERK inh)
O=C1/C(=C/c2ccco2)SC(=S)N1CC1CCCO1 (centres undefined)	eIF4H FP inh 74
O=C1/C(=C/C=C/c2ccco2)SC(=S)N1NS(=O)(=O)c1ccccc1	PABP polyA inh active, eIF4E-4G inh 34, eIF4H FP inh 89
c1coc(-c2nnc3sc(Cc4cccs4)nn23)c1	PABP polyA inh active, eIF4H FP inh 77
COc1ccccc1/C=c1\sc2nc(-c3ccccc3OC)nn2c1=O	none
O=C(CC1SC(N2CCOCC2)=NC1=O)Nc1ccccc1Cl (centres undefined)	none (no result: PABP polyA inh, PERK inh, eIF4E-4G inh, eIF4H FP inh)
CCOc1ccc(NC(=S)N=Nc2c(O)[nH]c3ccccc23)cc1	PABP1 MLLE inh 37.8
O=C1C=C(Nc2ccc(O)cc2)CC(c2ccco2)C1 (centres undefined)	none
COc1ccccc1N1CCN(C(=O)/C=C/c2c(Cl)nc3ccccn23)CC1	none
C=CCn1c(SCC(=O)c2cc(C)n(C)c2C)nnc1-c1ccncc1	eIF4H FP inh 83.1
N=c1c(C(=O)NCc2ccco2)cc2c(=O)n3ccccc3nc2n1CC1CCCO1 (centres undefined)	PABP1 MLLE inh 47 (no result: PABP polyA inh, eIF4E-4G inh, eIF4H FP inh)
COc1ccc(-c2cc([C@H]3[C@@H]4C=CCC[C@@]4(C)C(=O)N3Cc3ccccc3)ccc2F)cc1	eIF4E-4G inh 45 (no result: PERK inh)
COc1ccc(/C=C2/C(=O)OCc3cc(OC)c(OC)cc32)cc1	PABP polyA inh active, eIF4H FP inh active
CC1(OC(=O)C2CCCC2)C(=O)C=C2C=C(c3ccsc3)N(CC3CC3)C=C2C1=O (centres undefined)	none (no result: PERK inh)
COCCOC(=O)C(C#N)c1nc2ccccc2nc1N1CCN(Cc2ccccc2)CC1 (centres undefined)	none
Cc1ccccc1CN1CCN(c2ccc(S(=O)(=O)N3CCCC3)cn2)CC1	none (no result: PABP polyA inh, PERK inh, eIF4E-4G inh, eIF4H FP inh)
NS(=O)(=O)c1ccc2c(c1)oc(=O)c1cc(S(N)(=O)=O)ccc12	none
CC1(C(=O)NS(=O)(=O)c2cccc(F)c2)CCN1C(=O)C1CCCCC1 (centres undefined)	none (no result: PABP polyA inh, PERK inh, eIF4E-4G inh, eIF4H FP inh)
CCOC(=O)C1=CCN(S(=O)(=O)c2ccccc2C)C1c1ccc(F)cc1 (centres undefined)	none (no result: PABP polyA inh, PERK inh, eIF4E-4G inh, eIF4H FP inh)
C[C@H]1CN([C@@H](C)CO)S(=O)(=O)c2ccc(-c3ccc(C#N)cc3)cc2O[C@H]1CN(C)C(=O)CN(C)C	none (no result: PABP polyA inh, PERK inh, eIF4E-4G inh, eIF4H FP inh)
Oc1ccc(C[C@H]2CNC(=S)N2CC2CCCN2C[C@H](Cc2ccc(O)cc2)N2C[C@H](Cc3ccccc3)N(CCc3ccccc3)C2=S)cc1 (some centres undefined)	none (no result: PABP polyA inh, PERK inh, eIF4E-4G inh, eIF4H FP inh)
O=C(O)CSc1ncnc2scc(-c3ccc(Br)cc3)c12	PERK inh 3.6
COc1ccc(N2CC(C(=O)N3CCN(C(=O)c4ccco4)CC3)CC2=O)cc1 (centres undefined)	none (no result: PERK inh, eIF4E-4G inh)
Cc1nc(C(C)(C)O)n(-c2ccccc2)n1	eIF4E-4G inh 92[fluorescence artefact?]
Oc1ccccc1N=Cc1ccc[nH]1	PABP polyA inh active, eIF4H FP inh 49
COc1ccc(OC)c(S(=O)(=O)N2CCN(c3c(C)cccc3C)CC2)c1	eIF4E-4G inh 73
CCO[C@@H]1OC(C(=O)O)=C[C@H](C)[C@H]1CCCO	PABP polyA inh active
O=C(NC(=S)NNS(=O)(=O)c1ccc(Cl)cc1)c1cccnc1	PABP1 MLLE inh 40
Cn1c(=O)n(C)c2cc([N+](=O)[O-])c(N3CCN(C(=O)c4cccc(Cl)c4)CC3)cc21	PABP polyA inh active, eIF4H FP inh active
Cc1nn(-c2ccccc2)c2nc(-c3ccco3)cc(C(=O)O)c12	PABP polyA inh active, eIF4H FP inh 88.2
COCCN(C(=O)CSc1nc2ccccc2s1)c1c(N)n(Cc2ccccc2)c(=O)[nH]c1=O	none (no result: PABP polyA inh, PERK inh, eIF4E-4G inh, eIF4H FP inh)
COc1cc(C(=O)NCCc2c[nH]c3ccccc23)ccc1OCc1c(C)noc1C	eIF4H FP inh active
O=C(O)c1cc(-c2ccc(/C=c3\sc4nc5ccc(Br)cc5n4c3=O)o2)ccc1Cl	PABP polyA inh active, eIF4H FP inh 55 (no result: PERK inh, eIF4E-4G inh, PABP1 MLLE inh)
CCc1ccccc1NC(=O)CCS(=O)(=O)c1ccc(OC)cc1	eIF4H FP inh 54.1 (no result: PERK inh, eIF4E-4G inh)
COC(=O)C1CCN(C(=O)COC(=O)c2oc3ccc(OC)cc3c2C)CC1	none (no result: PERK inh, eIF4E-4G inh)
Nc1ccc2c(=O)[nH][nH]c(=O)c2c1	none (no result: PABP polyA inh, PERK inh, eIF4E-4G inh, eIF4H FP inh)
COc1ccc(C)cc1NC(=O)C(NC(=O)c1cc(OC)c(OC)c(OC)c1)C(C)C (centres undefined)	PABP polyA inh active, eIF4H FP inh 91
CNc1nc(NC)c2cn[nH]c2n1	none (no result: PABP polyA inh, PERK inh, eIF4E-4G inh, eIF4H FP inh)
COc1ccccc1-c1nn2c(-c3ccco3)nnc2s1	eIF4H FP inh 59
